The values that follow come from PubChem BioAssay (NCATS).

Inconclusive results are not listed. The source made the active and inactive calls. Calls come from the whole dose curve; as a rule, active = well fitted inhibition curve with a large enough effect; inconclusive = small, poorly fitted or top-dose-only effect; inactive = no such curve, though single readings can be large or run the other way.

The nature of the first experiment: ZIKV-mCherry secondary qHTS for Zika virus inhibitors (AID 1347158). Note: top concentration of the series differs between compounds. The note with it: Vero cells, ZIKV-mCherry infection imaging, 48-72 h; series mostly up to 32.6 µM; activity change, negative = inhibition: at the top concentration. A digest of the protocol:
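This orthogonal imaging screen measured ZIKV-mCherry infection of Vero cells exposed to compound, MOI 1, 48-72 h. Percent infection came from segmented nuclei scored mCherry-positive above 3 SD of negative controls.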
In general terms: qHTS replaces the single test concentration by a dilution series.
For the molecule `CC1(COc2ccc(CC3SC(=O)NC3=O)cc2)CCCCC1` (configuration not stated), the “activity change, negative = inhibition” value is 30.2% (inactive).
For `CCC(CC)(CC(=O)Nc1cccc(/C=C/c2nc(C3CCC3)cs2)c1)C(=O)O`, the “activity change, negative = inhibition” value is -35.2% [at 49.2 µM] (inactive).
For the molecule `C=C1c2cccc(O)c2C(O)=C2C(=O)[C@]3(O)C(O)=C(C(N)=O)C(=O)[C@@H](N(C)C)[C@@H]3[C@@H](O)[C@H]12`, the “activity change, negative = inhibition” value was 111% (inactive).

A short description of a further experiment: Confirmatory screen NINDS Rhodamine qHTS for Zika virus inhibitors (AID 1347161). Note: potency is the fitted concentration of half-maximal effect; nearly all actives have a fitted effect of over 60% in size. The following applies: purified enzyme assay, Rhodamine110 substrate fluorescence, 15 min; series mostly up to 114 µM; activity change, negative = inhibition: at the top concentration. An excerpt: Avindra Nath, Ph.D., National Institute of Neurological Disorders and Stroke (NINDS), Bethesda, MD
Radhakrishnan Padmanabhan, Ph.D., Georgetown University (GU), Washington D.C.
Zika Virus causes congenital defects, including microcephaly and is associated with Guillain-Barre syndrome, eningoencephalitis and myelitis in infected adult. […] Using a target-based approach, we hope to establish a screening paradigm to uncover novel, cell-active NS2B-NS3 protease (Zika Virus) specific inhibitors from NCATS' collection of small molecules using qHTS.
Four assay panel was created to identify potential Zika Virus inhibitors. Namely, (1) GU unlinked NS2B-NS3 AMC tagged protease qHTS, (2) GU unlinked NS2B-NS3 Rhodamine tagged protease qHTS, (3) NINDS linked NS2B-NS3 AMC tagged protease qHTS, (4) NINDS linked NS2B-NS3 Rhodamine tagged protease qHTS. Active compounds were re-acquired and re-screened to confirm inhibition. Inhibitors were further screened against various confirmatory and counterscreens in dose response format.
Early Translation Branch (ETB)
National Center for Advancing Translational Sciences (NCATS), Rockville, MD
National Institute of Health (NIH), Bethesda, Maryland
For the linked assay, Nath lab (NINDS) provided the purified linked NS2B-NS3 protease which is consists of hydrophilic domain of NS2B linked to the NS3 protease domain by a flexible (-[…]-) linker. Control compound aprotinin is obtained from Thermo Scientific (#78432; Waltham, Massachusetts). Rhodamine110 substrate ([N-Cbz]-Nle-Lys-Arg-Arg-Rhod110-Arg-Arg-Lys-Nle-[N-Cbz]) was purchased from either Genscript or Bachem.
1536-well Protease (Rhodamine110 Substrate) Assay:
Briefly, 3 microL of enzyme (25 nM final concentration), in assay buffer (10 mM Tris-HCl pH 8.0 with 0.01% Tween 20) were dispensed into a 1,536-well solid-bottom black plate (Greiner Bio One, Monroe, NC). Twenty-three nL of compounds (final concentration range 7.28 nM to 114 microM) or control Aprotinin (final concentration range 3.47 nM to 114 microM) were transferred via Wako Pin-tool (Wako Automation, Richmond, VA). Samples were incubated (room temperature, protected from light) for 15 minutes followed by a 1 microL Rhodamine110 substrate addition (1.5 microM final concentration). Plates were then immediately read on a ViewLux High-throughput CCD imager (PerkinElmer, Waltham, MA) equipped with FITC fluorescence optics (480(20) nm excitation, 540(25) nm emission), then incubated (room temperature, protected from light) for 15 minutes (~15% conversion). The change in fluorescence intensity over the 15-minute reaction period was normalized against no-inhibitor and no-enzyme controls and the resulting percent inhibition data were fitted to a 4-parameter Hill equation. Aprotinin was used as intraplate control.
With `CCc1oc2ccccc2c1C(=O)c1cc(Br)c(O)c(Br)c1`, the Potency is 1.75 µM (active).
Same read-out and setting: under `CC1(COc2ccc(CC3SC(=O)NC3=O)cc2)CCCCC1` (configuration not stated) stands 3.11 µM (active).
With `CCC(CC)(CC(=O)Nc1cccc(/C=C/c2nc(C3CCC3)cs2)c1)C(=O)O`, the Potency is 22.1 µM (active).
Same read-out and setting: in the case of `CC(C)=CCOc1ccc(/C=C/C(=O)c2ccc(OCC=C(C)C)cc2OCC(=O)O)cc1` it was 6.31 µM (active).
